Experimental data from article PMC7862700, “An all-to-all approach to the identification of sequence-specific readers for epigenetic DNA modifications on cytosine”.

Legend:
Assay in all cases: DAPPL (digital affinity profiling via proximity ligation, sequencing); 10 mM Tris-HCl pH 7.5, 50 mM NaCl, 1 mM DTT, 4% glycerol, room temperature, 30 min; GST-TFs on glutathione beads, 16-mer random dsDNA library, 0.1% formaldehyde crosslink after washing; high values mean tight binding
[1] = target: T1, FLI1 (Homo sapiens, UniProt Q01543 1-452); conditions: protein: recombinant; tags: N-terminal GST; dsDNA, one strand shown
T1 sequence: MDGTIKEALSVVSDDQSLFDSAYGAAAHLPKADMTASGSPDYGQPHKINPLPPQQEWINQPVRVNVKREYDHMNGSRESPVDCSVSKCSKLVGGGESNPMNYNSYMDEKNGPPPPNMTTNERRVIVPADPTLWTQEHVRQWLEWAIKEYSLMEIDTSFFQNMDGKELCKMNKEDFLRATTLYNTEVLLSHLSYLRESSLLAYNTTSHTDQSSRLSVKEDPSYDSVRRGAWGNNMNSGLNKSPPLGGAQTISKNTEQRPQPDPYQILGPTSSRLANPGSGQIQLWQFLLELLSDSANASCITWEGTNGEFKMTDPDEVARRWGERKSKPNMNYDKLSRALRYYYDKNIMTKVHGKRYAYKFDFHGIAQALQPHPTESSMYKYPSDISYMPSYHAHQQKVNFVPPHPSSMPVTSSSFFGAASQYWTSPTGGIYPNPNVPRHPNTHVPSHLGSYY
Summary of the method: (§1)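 A tag-only sample was pooled with DNA-barcoded human transcription factors that had been expressed in yeast as GST fusions and captured on glutathione beads. The pools were incubated for 30 min at room temperature with 200 nmole of a random double-stranded 16-mer DNA library in Tris/NaCl/DTT/glycerol buffer, then washed, crosslinked with 0.1% formaldehyde, proximity-ligated (BsaI/T4 ligase, 1 h, 37 °C), PCR-amplified and sequenced on an Illumina NextSeq500. Binding signal is each hexamer's read frequency for a factor divided by its frequency for the tag-only sample.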

[2] = target: T2, ELK1 (Homo sapiens, UniProt P19419 1-428); conditions: protein: recombinant; tags: N-terminal GST; dsDNA, one strand shown
T2 sequence: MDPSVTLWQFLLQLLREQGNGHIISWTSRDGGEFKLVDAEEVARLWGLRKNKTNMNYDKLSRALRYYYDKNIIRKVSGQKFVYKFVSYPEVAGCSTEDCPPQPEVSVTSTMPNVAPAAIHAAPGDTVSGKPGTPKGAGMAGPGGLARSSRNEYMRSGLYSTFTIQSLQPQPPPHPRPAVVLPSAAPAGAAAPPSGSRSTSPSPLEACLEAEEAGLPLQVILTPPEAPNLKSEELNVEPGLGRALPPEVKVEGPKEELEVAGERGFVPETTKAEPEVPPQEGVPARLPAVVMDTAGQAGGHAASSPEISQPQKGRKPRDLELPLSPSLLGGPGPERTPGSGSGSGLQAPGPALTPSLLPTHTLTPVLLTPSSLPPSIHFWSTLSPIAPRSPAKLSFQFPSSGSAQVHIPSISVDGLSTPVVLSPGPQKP
Summary of the method: as §1

[3] = target: T3, GABPA (Homo sapiens, UniProt Q06546 1-454); conditions: protein: recombinant; tags: N-terminal GST; dsDNA, one strand shown
T3 sequence: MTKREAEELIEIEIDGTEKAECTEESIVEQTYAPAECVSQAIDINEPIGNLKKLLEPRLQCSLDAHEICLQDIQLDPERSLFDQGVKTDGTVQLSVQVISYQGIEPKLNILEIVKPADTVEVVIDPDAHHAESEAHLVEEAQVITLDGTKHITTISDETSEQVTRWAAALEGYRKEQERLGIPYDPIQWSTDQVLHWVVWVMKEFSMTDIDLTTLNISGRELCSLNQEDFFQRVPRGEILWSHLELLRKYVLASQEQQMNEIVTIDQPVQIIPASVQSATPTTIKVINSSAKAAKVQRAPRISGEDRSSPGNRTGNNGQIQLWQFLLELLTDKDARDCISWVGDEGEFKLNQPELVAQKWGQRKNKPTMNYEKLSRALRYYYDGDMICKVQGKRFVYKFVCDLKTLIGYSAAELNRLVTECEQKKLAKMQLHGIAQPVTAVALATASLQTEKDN
Summary of the method: as §1

[4] = target: T4, ERG (Homo sapiens, UniProt P11308 1-479); conditions: protein: recombinant; tags: N-terminal GST; dsDNA, one strand shown
T4 sequence: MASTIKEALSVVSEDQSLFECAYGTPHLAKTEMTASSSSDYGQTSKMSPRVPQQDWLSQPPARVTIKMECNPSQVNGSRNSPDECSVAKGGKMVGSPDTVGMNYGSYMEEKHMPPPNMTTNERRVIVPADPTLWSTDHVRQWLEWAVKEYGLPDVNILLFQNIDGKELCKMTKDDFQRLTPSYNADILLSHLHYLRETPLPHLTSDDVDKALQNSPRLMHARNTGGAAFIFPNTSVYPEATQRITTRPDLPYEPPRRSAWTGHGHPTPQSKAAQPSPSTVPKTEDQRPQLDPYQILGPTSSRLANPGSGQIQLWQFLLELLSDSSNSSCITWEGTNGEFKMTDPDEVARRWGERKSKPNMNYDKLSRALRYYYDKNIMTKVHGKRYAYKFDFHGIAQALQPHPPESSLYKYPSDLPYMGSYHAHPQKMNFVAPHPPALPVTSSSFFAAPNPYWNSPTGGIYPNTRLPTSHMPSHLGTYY
Summary of the method: as §1

[5] = target: ELF1 (Homo sapiens, UniProt P32519 1-619); conditions: protein: recombinant; tags: N-terminal GST; dsDNA, one strand shown
Chain of ELF1 (P32519 whole entry): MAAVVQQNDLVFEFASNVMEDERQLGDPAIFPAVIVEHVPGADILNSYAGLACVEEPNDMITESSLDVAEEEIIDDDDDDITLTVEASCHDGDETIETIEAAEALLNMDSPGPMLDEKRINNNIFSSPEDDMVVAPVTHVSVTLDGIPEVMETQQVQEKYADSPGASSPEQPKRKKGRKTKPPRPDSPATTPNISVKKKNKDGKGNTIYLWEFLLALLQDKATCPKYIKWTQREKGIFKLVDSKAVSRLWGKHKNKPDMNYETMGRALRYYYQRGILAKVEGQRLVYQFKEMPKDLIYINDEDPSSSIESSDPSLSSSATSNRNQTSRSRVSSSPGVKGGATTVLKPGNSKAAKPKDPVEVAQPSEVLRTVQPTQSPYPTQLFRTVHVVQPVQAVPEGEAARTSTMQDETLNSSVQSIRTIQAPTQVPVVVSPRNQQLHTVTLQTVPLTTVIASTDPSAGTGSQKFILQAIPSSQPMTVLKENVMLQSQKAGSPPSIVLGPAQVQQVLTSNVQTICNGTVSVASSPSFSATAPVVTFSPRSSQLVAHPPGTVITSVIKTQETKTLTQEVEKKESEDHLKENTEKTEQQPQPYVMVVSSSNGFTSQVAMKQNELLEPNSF
Summary of the method: as §1

[6] = target: T5, EHF (Homo sapiens, UniProt Q9NZC4 1-300); conditions: protein: recombinant; tags: N-terminal GST; dsDNA, one strand shown
T5 sequence: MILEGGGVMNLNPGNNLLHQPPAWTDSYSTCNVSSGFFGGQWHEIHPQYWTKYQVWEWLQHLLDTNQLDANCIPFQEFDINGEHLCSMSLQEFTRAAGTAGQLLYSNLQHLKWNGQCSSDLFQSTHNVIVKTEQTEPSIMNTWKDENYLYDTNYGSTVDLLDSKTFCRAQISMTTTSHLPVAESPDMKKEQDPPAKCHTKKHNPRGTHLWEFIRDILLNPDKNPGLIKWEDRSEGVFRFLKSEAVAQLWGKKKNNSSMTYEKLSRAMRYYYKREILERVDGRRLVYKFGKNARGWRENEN
Summary of the method: as §1

[7] = target: SPI1 (Homo sapiens, UniProt P17947 1-270); conditions: protein: recombinant; tags: N-terminal GST; dsDNA, one strand shown
Summary of the method: as §1

[8] = target: SPIB (Homo sapiens, UniProt Q01892 1-262); conditions: protein: recombinant; tags: N-terminal GST; dsDNA, one strand shown
Chain of SPIB (Q01892 whole entry): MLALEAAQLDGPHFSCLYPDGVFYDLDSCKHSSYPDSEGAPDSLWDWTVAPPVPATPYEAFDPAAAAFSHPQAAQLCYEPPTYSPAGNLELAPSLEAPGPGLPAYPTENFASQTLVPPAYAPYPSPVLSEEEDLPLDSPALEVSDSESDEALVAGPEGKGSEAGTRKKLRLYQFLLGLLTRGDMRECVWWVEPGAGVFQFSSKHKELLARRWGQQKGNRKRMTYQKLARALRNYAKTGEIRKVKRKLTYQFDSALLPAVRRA
Summary of the method: as §1

[9] = target: T6, ELK3 (Homo sapiens, UniProt P41970 1-407); conditions: protein: recombinant; tags: N-terminal GST; dsDNA, one strand shown
T6 sequence: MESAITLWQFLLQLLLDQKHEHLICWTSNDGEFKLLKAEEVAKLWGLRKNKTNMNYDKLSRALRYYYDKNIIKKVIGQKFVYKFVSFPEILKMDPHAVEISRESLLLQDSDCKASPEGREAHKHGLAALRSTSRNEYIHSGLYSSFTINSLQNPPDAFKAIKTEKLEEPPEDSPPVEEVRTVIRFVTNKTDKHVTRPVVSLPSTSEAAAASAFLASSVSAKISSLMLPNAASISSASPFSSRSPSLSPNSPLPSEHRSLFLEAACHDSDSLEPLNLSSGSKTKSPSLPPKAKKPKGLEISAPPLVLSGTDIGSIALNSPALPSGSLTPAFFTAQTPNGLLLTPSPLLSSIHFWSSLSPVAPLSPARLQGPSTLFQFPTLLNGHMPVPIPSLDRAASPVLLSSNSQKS
Summary of the method: as §1

[10] = target: T7, FEV (Homo sapiens, UniProt Q99581 1-238); conditions: protein: recombinant; tags: N-terminal GST; dsDNA, one strand shown
T7 sequence: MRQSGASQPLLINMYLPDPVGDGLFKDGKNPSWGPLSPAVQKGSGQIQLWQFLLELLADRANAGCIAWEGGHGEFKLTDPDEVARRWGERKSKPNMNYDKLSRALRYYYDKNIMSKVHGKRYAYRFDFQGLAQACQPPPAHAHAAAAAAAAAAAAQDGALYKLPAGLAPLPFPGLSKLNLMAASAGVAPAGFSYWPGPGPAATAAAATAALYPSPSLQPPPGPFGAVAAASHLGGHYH
Summary of the method: as §1

[11] = target: ETV5 (Homo sapiens, UniProt P41161 1-510); conditions: protein: recombinant; tags: N-terminal GST; dsDNA, one strand shown
Chain of ETV5 (P41161 whole entry): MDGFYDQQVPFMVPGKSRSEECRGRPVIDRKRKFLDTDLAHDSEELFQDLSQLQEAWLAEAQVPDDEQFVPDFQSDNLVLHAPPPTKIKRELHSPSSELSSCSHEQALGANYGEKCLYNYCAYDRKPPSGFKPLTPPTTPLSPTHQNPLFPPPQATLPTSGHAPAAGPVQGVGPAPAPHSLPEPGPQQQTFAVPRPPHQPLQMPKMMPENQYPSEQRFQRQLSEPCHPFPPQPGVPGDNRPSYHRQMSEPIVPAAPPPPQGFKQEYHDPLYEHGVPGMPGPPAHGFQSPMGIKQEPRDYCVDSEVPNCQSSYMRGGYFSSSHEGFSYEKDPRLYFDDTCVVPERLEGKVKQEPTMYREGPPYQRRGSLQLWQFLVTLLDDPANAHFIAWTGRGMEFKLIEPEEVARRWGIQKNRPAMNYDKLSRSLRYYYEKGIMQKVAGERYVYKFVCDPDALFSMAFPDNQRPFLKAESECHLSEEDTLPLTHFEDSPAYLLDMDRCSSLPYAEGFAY
Summary of the method: as §1

[12] = target: HSF1 (Homo sapiens, UniProt Q00613 1-529); conditions: protein: recombinant; tags: N-terminal GST; chain copies: 3; dsDNA, one strand shown
Chain of HSF1 (Q00613 whole entry): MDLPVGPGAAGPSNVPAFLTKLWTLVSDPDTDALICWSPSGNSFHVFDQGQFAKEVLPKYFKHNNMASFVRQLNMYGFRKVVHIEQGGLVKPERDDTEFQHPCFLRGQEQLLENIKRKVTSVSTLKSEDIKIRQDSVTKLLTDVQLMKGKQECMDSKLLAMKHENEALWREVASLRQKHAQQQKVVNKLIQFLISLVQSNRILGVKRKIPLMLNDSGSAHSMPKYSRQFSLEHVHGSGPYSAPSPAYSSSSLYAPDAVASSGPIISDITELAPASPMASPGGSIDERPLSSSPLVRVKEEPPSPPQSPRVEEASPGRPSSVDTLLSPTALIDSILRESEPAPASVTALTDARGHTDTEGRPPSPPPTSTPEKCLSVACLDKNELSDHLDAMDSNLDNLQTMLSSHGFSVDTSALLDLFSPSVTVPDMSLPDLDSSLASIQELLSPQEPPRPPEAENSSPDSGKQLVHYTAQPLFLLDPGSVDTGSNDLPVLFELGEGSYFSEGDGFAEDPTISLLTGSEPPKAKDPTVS
Summary of the method: as §1

[13] = target: ELF4 (Homo sapiens, UniProt Q99607 1-663); conditions: protein: recombinant; tags: N-terminal GST; dsDNA, one strand shown
Chain of ELF4 (Q99607 whole entry): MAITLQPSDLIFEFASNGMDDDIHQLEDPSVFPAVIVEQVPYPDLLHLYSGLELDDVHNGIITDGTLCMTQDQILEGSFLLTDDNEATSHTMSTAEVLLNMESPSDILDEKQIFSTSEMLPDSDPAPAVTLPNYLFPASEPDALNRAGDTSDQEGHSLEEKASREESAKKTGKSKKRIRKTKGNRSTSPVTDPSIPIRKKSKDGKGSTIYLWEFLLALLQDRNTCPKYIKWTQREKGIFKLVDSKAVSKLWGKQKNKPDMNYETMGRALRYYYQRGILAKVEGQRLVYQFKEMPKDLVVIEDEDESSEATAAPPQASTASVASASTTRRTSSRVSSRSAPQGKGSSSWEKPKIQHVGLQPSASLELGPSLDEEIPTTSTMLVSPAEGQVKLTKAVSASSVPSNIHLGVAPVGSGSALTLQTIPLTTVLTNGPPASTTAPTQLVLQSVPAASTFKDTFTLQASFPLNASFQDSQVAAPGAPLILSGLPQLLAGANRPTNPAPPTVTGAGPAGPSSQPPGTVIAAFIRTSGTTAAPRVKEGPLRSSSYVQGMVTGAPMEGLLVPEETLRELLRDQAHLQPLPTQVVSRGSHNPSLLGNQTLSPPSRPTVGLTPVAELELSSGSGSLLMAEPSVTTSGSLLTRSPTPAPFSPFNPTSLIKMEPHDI
Summary of the method: as §1

[14] = target: T8, ELK4 (Homo sapiens, UniProt P28324-2 1-405); conditions: protein: recombinant; tags: N-terminal GST; dsDNA, one strand shown
T8 sequence: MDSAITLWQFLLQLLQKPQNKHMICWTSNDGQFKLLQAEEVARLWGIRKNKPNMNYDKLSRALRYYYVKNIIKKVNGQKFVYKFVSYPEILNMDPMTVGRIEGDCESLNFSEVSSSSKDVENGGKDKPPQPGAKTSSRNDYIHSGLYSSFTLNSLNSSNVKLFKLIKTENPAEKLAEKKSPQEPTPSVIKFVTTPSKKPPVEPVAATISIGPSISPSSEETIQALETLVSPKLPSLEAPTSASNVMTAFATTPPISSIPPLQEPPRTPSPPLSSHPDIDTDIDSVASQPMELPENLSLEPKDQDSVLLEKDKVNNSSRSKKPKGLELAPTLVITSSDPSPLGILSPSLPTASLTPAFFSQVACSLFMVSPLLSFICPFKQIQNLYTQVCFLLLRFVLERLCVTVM
Summary of the method: as §1

[15] = target: T9, ETV2 (Homo sapiens, UniProt O00321 1-342); conditions: protein: recombinant; tags: N-terminal GST; dsDNA, one strand shown
T9 sequence: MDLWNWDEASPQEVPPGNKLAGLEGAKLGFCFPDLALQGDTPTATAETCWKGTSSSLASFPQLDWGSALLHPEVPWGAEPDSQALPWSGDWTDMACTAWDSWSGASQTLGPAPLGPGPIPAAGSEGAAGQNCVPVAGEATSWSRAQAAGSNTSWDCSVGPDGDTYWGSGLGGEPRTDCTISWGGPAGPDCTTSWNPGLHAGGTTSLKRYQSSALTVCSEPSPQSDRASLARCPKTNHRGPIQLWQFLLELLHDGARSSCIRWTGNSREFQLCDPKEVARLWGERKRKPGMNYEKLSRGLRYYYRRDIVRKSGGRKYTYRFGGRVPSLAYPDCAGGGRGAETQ
Summary of the method: as §1

[16] = target: T10, ELF3 (Homo sapiens, UniProt P78545 1-371); conditions: protein: recombinant; tags: N-terminal GST; dsDNA, one strand shown
T10 sequence: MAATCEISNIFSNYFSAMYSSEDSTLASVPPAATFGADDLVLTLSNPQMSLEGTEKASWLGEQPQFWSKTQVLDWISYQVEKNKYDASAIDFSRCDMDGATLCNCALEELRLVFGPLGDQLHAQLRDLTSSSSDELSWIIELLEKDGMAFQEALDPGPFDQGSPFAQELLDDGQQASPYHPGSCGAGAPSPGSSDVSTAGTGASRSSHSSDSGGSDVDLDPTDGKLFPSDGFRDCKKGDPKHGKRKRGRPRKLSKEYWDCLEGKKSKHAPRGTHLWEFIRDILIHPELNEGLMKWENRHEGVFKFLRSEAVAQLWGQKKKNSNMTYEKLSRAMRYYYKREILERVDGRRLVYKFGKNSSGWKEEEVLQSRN
Summary of the method: as §1

[17] = target: CRX (Homo sapiens, UniProt O43186 1-299); conditions: protein: recombinant; tags: N-terminal GST; dsDNA, one strand shown
Chain of CRX (O43186 whole entry): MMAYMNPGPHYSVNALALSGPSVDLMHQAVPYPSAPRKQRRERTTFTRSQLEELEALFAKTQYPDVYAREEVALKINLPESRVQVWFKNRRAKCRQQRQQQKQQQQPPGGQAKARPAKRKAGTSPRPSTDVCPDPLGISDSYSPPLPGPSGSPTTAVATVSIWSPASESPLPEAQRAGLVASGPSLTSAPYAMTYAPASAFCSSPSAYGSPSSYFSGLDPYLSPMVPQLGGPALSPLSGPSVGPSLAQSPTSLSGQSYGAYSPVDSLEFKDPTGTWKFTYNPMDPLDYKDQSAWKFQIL
Summary of the method: as §1

[18] = target: ETV1 (Homo sapiens, UniProt P50549 1-477); conditions: protein: recombinant; tags: N-terminal GST; dsDNA, one strand shown
Chain of ETV1 (P50549 whole entry): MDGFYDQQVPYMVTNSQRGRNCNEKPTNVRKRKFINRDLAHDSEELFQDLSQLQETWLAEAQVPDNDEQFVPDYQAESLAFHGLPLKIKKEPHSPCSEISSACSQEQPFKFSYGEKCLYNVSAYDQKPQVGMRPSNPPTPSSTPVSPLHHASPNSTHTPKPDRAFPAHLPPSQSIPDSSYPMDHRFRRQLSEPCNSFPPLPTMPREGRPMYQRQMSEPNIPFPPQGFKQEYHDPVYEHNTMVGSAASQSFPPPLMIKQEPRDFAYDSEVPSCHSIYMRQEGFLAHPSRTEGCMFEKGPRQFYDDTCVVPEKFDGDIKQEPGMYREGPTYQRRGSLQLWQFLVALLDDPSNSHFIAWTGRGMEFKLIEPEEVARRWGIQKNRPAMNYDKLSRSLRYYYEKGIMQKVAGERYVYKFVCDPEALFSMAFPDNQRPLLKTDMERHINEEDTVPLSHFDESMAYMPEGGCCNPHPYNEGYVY
Summary of the method: as §1

TTCATA
binding signal [1]: 1.17 fold enrichment (6-mer frequency, TF over GST control)
binding signal [2]: 1.16 fold enrichment (6-mer frequency, TF over GST control)
binding signal [3]: 1.18 fold enrichment (6-mer frequency, TF over GST control)
binding signal [4]: 1.11 fold enrichment (6-mer frequency, TF over GST control)
binding signal [5]: 1.19 fold enrichment (6-mer frequency, TF over GST control)
binding signal [6]: 1.18 fold enrichment (6-mer frequency, TF over GST control)
binding signal [7]: 1.18 fold enrichment (6-mer frequency, TF over GST control)
binding signal [8]: 1.23 fold enrichment (6-mer frequency, TF over GST control)
binding signal [9]: 1.16 fold enrichment (6-mer frequency, TF over GST control)
binding signal [10]: 1.12 fold enrichment (6-mer frequency, TF over GST control)
binding signal [11]: 1.1 fold enrichment (6-mer frequency, TF over GST control)
binding signal [12]: 1.05 fold enrichment (6-mer frequency, TF over GST control)
binding signal [13]: 1.19 fold enrichment (6-mer frequency, TF over GST control)
binding signal [14]: 1.2 fold enrichment (6-mer frequency, TF over GST control)
binding signal [15]: 1.06 fold enrichment (6-mer frequency, TF over GST control)
binding signal [16]: 1.24 fold enrichment (6-mer frequency, TF over GST control)
binding signal [17]: 1.2 fold enrichment (6-mer frequency, TF over GST control)
binding signal [18]: 1.24 fold enrichment (6-mer frequency, TF over GST control)
